Test results reported in PubChem BioAssay (Tox21).
Results filed as inconclusive are left out. Where a call stands in place of a potency, no number is given. Activity calls are given as the source filed them. Calls come from the whole dose curve.

Target: Retinoic acid receptor RXR-alpha (Homo sapiens) (UniProt P19793)
Experiment: qHTS assay to identify small molecule agonists of the RXR signaling pathway (AID 1159527); note: nearly all actives have a fitted effect of over 35% in size
Details: HEK293T RXRa-UAS-bla, beta-lactamase ratio, 16 h; series mostly up to 76.8 µM
Excerpt: U.S. Tox21 Program National Center for Advancing Translational Sciences [NCATS] NIH Chemical Genomics Center [NCGC] U.S. Environmental Protection Agency [EPA] National Institutes of Environmental Health Sciences [NIEHS] National Toxicology Program [NTP] U.S. Food and Drug Administration [FDA] Tox21 Assay Overview: The Retinoid X receptor (RXR), a nuclear hormone receptor expressed in liver, spleen, placenta, epidermis, central nervous system. These receptors are able to form homo and heterodimers with other nuclear receptors and due to this heterodimerizing ability, RXR functions as master regulators producing diverse physiological effects. Three subtypes of RXR exist; alpha, beta and gamma. Retinoid X receptor alpha (RXR-alpha) has potential roles in metabolic signaling pathways, skin alopecia, dermal cysts, cardiac development, insulin sensitization etc. Therefore screening environmental chemicals on RXR-alpha signaling can be used for the studies focused on such therapeutic applications. For quantification of RXR-alpha ligands signaling, GeneBLAzer RXR alpha-UAS-bla HEK 293T (Life Technologies, Carlsbad, CA) cells containing a beta-lactamase reporter-gene under control of Retinoid X receptor-alpha response element were used to screen Tox21 10K library.
Tox21 Assay Protocol Summary: RXR-alpha HEK 293T cells were dispensed at 2,000 cells/6 uL of assay medium containing 2% charcoal-stripped FBS using a Multidrop Combi (ThermoFisher Scientific, Waltham, MA) dispenser. The assay was performed in black wall/clear-bottom 1536-well plates (Greiner Bio-One North America Inc. Monroe, NC). 9-cis retinoic acid was used as a positive control in the agonist mode screen. After the assay plates were incubated at 37 C and 5% CO2 for 5 hr, 23 nL of compounds dissolved in DMSO, positive controls or DMSO only were transferred to the assay plate by a Pintool station (Kalypsys, San Diego, CA). The assay plates were incubated at 37 C and 5% CO2 for 16 hr. One uL of LiveBLAzer B/G FRET substrate (Life Technologies) was added using a Flying Reagent Dispenser (Aurora Discovery, San Diego, CA) and the plates were incubated at room temperature for 2 hr. Fluorescence intensity (405 nm excitation, 460/530 nm emission) was measured using an Envision plate reader (PerkinElmer, Shelton, CT).
Potency is the fitted concentration of half-maximal effect.

Chain of Retinoic acid receptor RXR-alpha (Homo sapiens) (P19793 whole entry, looked up): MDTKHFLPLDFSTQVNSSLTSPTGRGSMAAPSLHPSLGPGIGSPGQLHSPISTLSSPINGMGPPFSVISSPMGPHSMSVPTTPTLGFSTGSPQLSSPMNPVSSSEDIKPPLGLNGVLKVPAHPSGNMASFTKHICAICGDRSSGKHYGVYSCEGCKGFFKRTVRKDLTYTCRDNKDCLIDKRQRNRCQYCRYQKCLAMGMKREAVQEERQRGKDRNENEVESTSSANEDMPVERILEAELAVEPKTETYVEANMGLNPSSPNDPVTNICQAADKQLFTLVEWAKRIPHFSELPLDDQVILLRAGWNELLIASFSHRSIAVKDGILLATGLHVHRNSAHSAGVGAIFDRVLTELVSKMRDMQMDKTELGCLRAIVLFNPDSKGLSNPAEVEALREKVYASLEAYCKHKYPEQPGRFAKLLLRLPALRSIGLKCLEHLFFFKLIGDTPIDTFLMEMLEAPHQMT

Row | SMILES | Potency | activation
1 | CNC(=S)NC | 38.9 µM (active) | 
2 | CCCCOC(=O)CCS | inactive | 
3 | CC#N | inactive | 
4 | CC[C@@H]([C@H](C)O)n1ncn(-c2ccc(N3CCN(c4ccc(OC[C@@H]5CO[C@@](Cn6cncn6)(c6ccc(F)cc6F)C5)cc4)CC3)cc2)c1=O | inactive | 
5 | CCCCC(=O)O[C@]1(C(=O)CO)CC[C@H]2[C@@H]3CCC4=CC(=O)CC[C@]4(C)[C@H]3[C@@H](O)C[C@@]21C | inactive | 
6 | CC(=O)[C@H]1CC[C@H]2[C@@H]3C[C@H](C)C4=CC(=O)CC[C@]4(C)[C@H]3[C@@H](O)C[C@]12C | inactive | 
7 | O=C(CCCCCCC(=O)Nc1ccccc1)NO | inactive | 
8 | CC(C)C(=O)O | inactive | 
9 | c1ccc(COCc2ccccc2)cc1 | inactive | 
10 | CCc1cccc(N(C)C(N)=Nc2cccc3ccccc23)c1 | inactive | 
11 | NC(=O)Nc1ccc(Cl)cc1 | inactive | 
12 | C/C=C(\C)C(=O)OCCC(C)CCC=C(C)C (stereo not given) | inactive | 
13 | CCCCCCCCCCCCCCC[C@H](O)[C@@H](N)CO | inactive | 
14 | Cc1oncc1C(=O)Nc1ccc(C(F)(F)F)cc1 | inactive | 
15 | CCN(CC)CCNC(=O)c1ccc(NC(C)=O)cc1 | inactive | 
16 | CCCCCCOC(=O)CCCCCCCC(=O)OCCCCCC | inactive | 
17 | CC(C)(O)c1ccccc1CC[C@@H](SCC1(CC(=O)O)CC1)c1cccc(/C=C/c2ccc3ccc(Cl)cc3n2)c1 | inactive | 
18 | CCC(C(=O)OCCN(CC)CC)c1ccccc1 (stereo not given) | inactive | 
19 | O=C(O)c1snc(Cl)c1Cl | inactive | 
20 | O=Cc1c(Cl)cccc1Cl | inactive | 

Row | SMILES | Potency | activation
21 | CN1CCCN=C1/C=C/c1cccs1 | inactive | 
22 | CC1CN(c2cc3c(cc2F)c(=O)c(C(=O)O)cn3-c2ccc(F)cc2F)CCN1 (stereo not given) |  | -0.207% [at 6.98 µM] (inactive)
23 | O=C(CS)OCCOC(=O)CS | inactive | 
24 | CC(C)CCCC(=O)O | inactive | 
25 | O=C(O)C(Cc1cc(I)c(O)c(I)c1)c1ccccc1 (stereo not given) | inactive | 
26 | CCCOCCOCCO | inactive | 
27 | c1cnc2c(n1)CCCC2 | inactive | 
28 | CCC1(C)CC(=O)NC1=O (stereo not given) | inactive | 
29 | CC(=O)Nc1ccccc1C | inactive | 
30 | CC(C)C(OC(=O)c1ccccc1)C(C)(C)COC(=O)c1ccccc1 (stereo not given) | inactive | 
31 | CCn1cc(C(=O)O)c(=O)c2cc(F)c(N3CCNCC3)nc21 | inactive | 
32 | C[N+](C)(C)CCOC(N)=O | inactive | 
33 | CN1Cc2cc(C(=O)N3CCC(C4CCNCC4)CC3)ccc2N[C@@H](CC(=O)O)C1=O | inactive | 
34 | CC(CCO)CCc1ccccc1 (stereo not given) | inactive | 
35 | CCCCC(CC)CNCC(CC)CCCC (stereo not given) | inactive | 
36 | CC(C)CCCCCCOC(=O)CCCCC(=O)OCCCCCCC(C)C | inactive | 
37 | COC(=O)[C@@H]1CC2=CC(=O)CC[C@]2(C)[C@@]23O[C@@H]2C[C@@]2(C)[C@@H](CC[C@@]24CCC(=O)O4)[C@H]13 | inactive | 
38 | CCCC(=O)O[C@]1(C(=O)COC(=O)CC)CC[C@H]2[C@@H]3CCC4=CC(=O)CC[C@]4(C)[C@H]3[C@@H](O)C[C@@]21C |  | 11.5% [at 15.8 µM] (inactive)
39 | C=CCCCCCCCCCCCCCCCC |  | 0.376% [at 6.98 µM] (inactive)
40 | O=C1OCCN1/N=C/c1ccc([N+](=O)[O-])o1 | inactive | 
